Source: PubChem (Sanford-Burnham Center for Chemical Genomics)
This is a sample that favours compounds with a hit; in the whole collection about 31% have one here.
CYP2C9 activ = CYP2C9 (human) activation; AID 1024; recombinant CYP2C9, luciferin-H conversion, luminescence; hits give high values; factor 1 = untreated enzyme, 0 = blocked; 96,000 tested, 1.4% active; activation factor at 5 µM;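 active means activation factor of 2 or more for CYP2C9 at a 5 µM dose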;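 further: 0 = sulfaphenazole-blocked wells and 1 = vehicle-only wells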
CYP2C19 inhib = blocks human cytochrome P450 2C19 | CYP2C19 Supersomes, luciferin-H EGE luminescence, 30 min | inhibition, % at 5 µM | 96,000 tested, 21% active;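 active means CYP2C19 inhibition above a set limit at 5 µM in the primary screen, cut at about 50% in these data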;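 further: plate controls were negative control wells for no effect and 2.5 mM tranylcypromine positive control for full effect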
CYP2C9 inhib = blocks human cytochrome P450 2C9; 96,000 tested, 20% active; CYP2C9 Supersomes, luciferin-H conversion, luminescence; inhibition, % at 5 µM;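 active means blocking of liver enzyme CYP2C9 beyond about 50% at 5 µM, limit read from the data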
PLAP act = activators of human placental alkaline phosphatase. P05187. purified PLAP enzyme, luminescent substrate read-out; hits give high values. activation fold at 20 µM. 96,000 tested, 1.2% active. AID 696; in the data active means activation fold above about 2
Target sequence (P05187 whole entry, looked up): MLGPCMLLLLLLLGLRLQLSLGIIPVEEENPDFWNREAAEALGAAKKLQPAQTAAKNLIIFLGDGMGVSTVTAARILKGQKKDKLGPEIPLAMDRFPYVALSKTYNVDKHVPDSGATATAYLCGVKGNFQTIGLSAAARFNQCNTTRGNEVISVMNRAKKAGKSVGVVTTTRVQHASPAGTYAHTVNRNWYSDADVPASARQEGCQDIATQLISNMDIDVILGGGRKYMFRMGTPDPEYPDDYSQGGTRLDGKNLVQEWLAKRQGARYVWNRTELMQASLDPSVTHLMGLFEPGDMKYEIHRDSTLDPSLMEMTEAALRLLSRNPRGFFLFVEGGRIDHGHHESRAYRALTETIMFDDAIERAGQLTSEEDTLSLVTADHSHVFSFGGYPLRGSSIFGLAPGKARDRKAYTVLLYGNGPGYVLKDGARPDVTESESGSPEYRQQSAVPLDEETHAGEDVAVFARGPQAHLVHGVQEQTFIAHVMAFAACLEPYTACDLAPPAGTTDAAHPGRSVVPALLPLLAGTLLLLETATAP
CYP2C19 activ = activators of human cytochrome P450 2C19. recombinant CYP2C19, luciferin-H EGE luminescence; hits give high values; 0 = fully inhibited enzyme, 1 = untreated enzyme. activation factor at 5 µM. 96,000 tested, under 10 active. AID 1025;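 active means activation factor of at least 2 at 5 µM in the primary screen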;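 further: 0 = wells with 2.5 mM tranylcypromine and 1 = vehicle-only wells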
Numbers without * were called inactive.

SMILES	CYP2C9 activ	CYP2C19 inhib	CYP2C9 inhib	PLAP act	CYP2C19 activ
O=C(NC1CCCc2ccccc21)C1CCN(S(=O)(=O)c2cnc[nH]2)CC1 (centres undefined)	0.3	44.3	69.7*	1.8	0.6
Cc1ccc(S(=O)(=O)N=S(CC2CC2(Cl)Cl)CC2CC2(Cl)Cl)cc1 (centres undefined)	0.6	62.3*	43.9	1.8	0.4
COC(=O)c1ccc(NC(=O)CSc2nnc(-c3ccncc3)n2N)cc1	0.9	3.8	9.4	0.8	1
CCC(=O)Nc1ccc(-c2nnc(-c3ccccc3)o2)cc1	1.1	-4.1	-5.6	1	1
COc1ccc2oc(=O)c(-c3nc(C)cs3)cc2c1	0.5	76.8*	54.9*	0.9	0.2
O=C(CN1C(=O)COc2ccccc21)N1CCc2ccccc21	0.6	56.7*	42.1	0.8	0.4
CCCc1nnc(NC(=O)C2CCCO2)s1 (centres undefined)	0.9	8.0	5.9	0.9	0.9
CCN=C(Nc1cccc(F)c1)SC1CC(=O)N(c2ccc(OC)cc2)C1=O (centres undefined)	0.4	31.4	58.6*	0.9	0.7
CC(O)(C#CCN1CCOCC1)c1ccccc1 (centres undefined)	1	17.6	-4.9	1.3	0.8
CC(C)(C)SCCNC(=O)CN(c1ccc(F)cc1)S(C)(=O)=O	0.9	19.7	8.9	1.4	0.8
O=C(c1cccs1)N1CCN(S(=O)(=O)c2ccccc2)CC1	0.3	97.0*	70.0*	0.9	0
CC1(C)CC(=O)c2c(O)cc(OCc3ccc([N+](=O)[O-])cc3)cc2O1	1	-4.1	2.9	1	1
CCN1C(=O)c2ccccc2S(=O)c2ccc(C(=O)NCCCN3CCCC3=O)cc21 (centres undefined)	0.9	-14.1	14.5	1	1.1
O=C(Nc1ccc2c(c1)OCO2)C1CCCN(S(=O)(=O)c2cccs2)C1 (centres undefined)	0.3	53.3*	67.5*	1	0.5
COC(=O)c1ccc(CN(c2ccc(C)cc2)S(=O)(=O)c2ccc3c(c2)OCCO3)o1	0.3	59.1*	73.6*	1.6	0.4
Cc1ccc(Cn2nc(C)c3cc(C(=O)OCC(N)=O)sc32)cc1	0.7	0.1	31.3	0.8	1
O=C(O)CC1SC(=Nc2cccc(C(F)(F)F)c2)NC1=O (centres undefined)	1.1	-0.7	-10.7	0.9	1
COc1nc2c(C)cccc2cc1-c1noc(-c2ccncc2)n1	0.5	63.3*	49.5	1.1	0.4
O=C(O)c1ccccc1S(=O)(=O)c1ccccc1CO	0.9	2.1	12.2	1.1	1
O=C(CN1CCCC1)NCC1(c2ccccc2)CCOCC1	1.1	-10.3	-13.1	1.1	1.1
CCN(CC)CCNc1nc2ccccc2n1C	1.1	-16.4	-9.0	1	1.2
CC(=O)OCC(=O)Nc1ccc(Cl)cc1Cl	1	8.9	0.1	1	0.9
COc1ccccc1-c1nnc(N(C)C(=O)C2CCCO2)s1 (centres undefined)	1.2	30.7	-19.3	1	0.7
CCCn1nc2cc(C(=O)NCc3ccc4c(c3)OCO4)ccc2c1OCC	0.6	32.1	40.0	1	0.7
C=CCn1c(SCC(=O)NCc2ccco2)nc2sc3c(c2c1=O)CCCC3	0.8	1.1	19.5	0.9	1
SMILES	CYP2C9 activ	CYP2C19 inhib	CYP2C9 inhib	PLAP act	CYP2C19 activ
O=C(COc1ccccc1)N1CCN(c2ncnc3c2cnn3-c2ccccc2)CC1	0.3	80.1*	71.2*	1.6	0.2
CC1CCN(C(=O)Cn2nc(C(F)(F)F)c3c2CCCC3)CC1	1	15.1	-3.7	0.9	0.8
Cc1cccc(-n2c(CCCN3C(=O)c4ccccc4C3=O)nc3ccccc3c2=O)n1	0.6	51.8*	39.3	1	0.5
N#CC(c1cccc(Cl)c1)c1ccc2c(C(F)(F)F)cc(C(F)(F)F)nc2n1 (centres undefined)	0.2	28.7	77.7*	1	0.7
Cc1cc2oc(=O)cc(CN3CCOCC3)c2cc1C	1.2	46.6	-19.8	0.7	0.5
Cc1ccc(C(=O)Nc2ccc(S(=O)(=O)N3CCN(C)CC3)cc2)o1	0.7	4.0	30.0	1.2	1
O=S(=O)(Nc1nc2ccccc2s1)c1ccc(Br)s1	0	81.2*	95.6*	1.4	0.2
Cc1c(=O)n(OCc2ccccc2F)c2ccccc2[n+]1[O-]	1	19.7	-4.2	0.9	0.8
CCCNC(=O)C1=C(C)C(=O)OC12CCC(C)CC2 (centres undefined)	0.9	52.5*	14.9	1	0.5
COc1ccc(S(=O)(=O)NN=C2CCCC2)cc1	1.1	32.4	-6.4	0.9	0.7
O=C(CC(=O)NCc1cccnc1)NCc1cccnc1	1	15.1	3.0	0.9	0.8
CC(C)OCC(O)CS(=O)Cc1ccccc1 (centres undefined)	1.1	10.3	-12.5	1	0.9
COC(=O)c1cc(Br)c(=O)n(CCc2ccc(O)cc2)c1	0.9	51.5*	9.8	0.9	0.5
COc1cccc(-c2nn(C)c3sc(C(=O)NCc4ccccn4)cc23)c1	0.5	12.7	49.8	1	0.9
CC(=O)/C(=N/Nc1ccccc1)N1CCOCC1	1.1	15.8	-5.9	1	0.8
O=C(N/N=C/c1ccc(Sc2nc3ccccc3s2)c([N+](=O)[O-])c1)c1ccccn1	1	-1.9	2.3	1.1	1
Cc1cccc(C)c1NC(=O)C1(N(Cc2ccco2)C(=O)c2ccccn2)CCCC1	0.4	41.3	62.7*	1.4	0.6
C=CCN(CC=C)S(=O)(=O)c1ccc(NC(=S)NC(=O)c2ccc(-c3ccccc3)cc2)cc1	0.4	33.8	61.6*	1.2	0.7
OC(c1cccs1)(c1cccs1)C1C[N+]2(CF)CCC1CC2 (centres undefined)	1.1	5.2	-6.6	0.7	0.9
Cc1cccc(NC(=O)CN2C(=O)NC(C)(c3ccc4c(c3)OCO4)C2=O)c1 (centres undefined)	0.3	27.3	66.9*	0.7	0.7
Cc1ccc(NC(=O)CSc2nnc(C3CCCCC3)n2N)cc1F	0.3	84.7*	71.7*	0.9	0.2
COc1ccc2c(c1)c(N=O)c(O)n2C	0.6	39.4	37.0	0.8	0.6
COc1ccc(S(=O)(=O)N(CC(=O)NCc2ccco2)C2CCCCC2)cc1OC	0.6	85.7*	40.3	1.2	0.1
